Measurements from the supplement of paper PMC7156485.
Where “and” joins values, the source holds several entries; their conditions need not be identical. Equal values may be shown once. ± gives the standard deviation of the averaged measurements.

How the values were obtained:
Conditions in all cases: concentration: 10 µM; 24 h
HCC1569 [1] = assay: cell number relative to DMSO (% of DMSO); higher = more cells (less growth inhibition / toxicity)
Procedure, shortened: (§1)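 For HCC1569 and TDF cells, compounds at 10 µM were applied for 24 h at 37 °C in triplicate in 384-well plates. Cells were fixed in 3.7% formaldehyde, stained for H1.0 and with DAPI, and imaged at ×10 over six fields per well. The endpoint, H1.0 nuclear intensity or cell number, is shown as percent of the plate control using the median of replicates. Positional effects were smoothed for HCC1569 only.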

TDF [2] = assay: as above
Procedure, shortened: as §1

TDF [3] = assay: H1.0 immunofluorescence intensity relative to DMSO (% of DMSO); higher = stronger H1.0 induction, active = 120 or more
Procedure, shortened: as §1

HCC1569 [4] = assay: H1.0 immunofluorescence intensity relative to DMSO (% of DMSO); higher = stronger H1.0 induction, active = 140 or more
Procedure, shortened: as §1
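For H1.0 immunofluorescence intensity relative to DMSO in this document: TDF is a line of transformed human dermal fibroblasts of mesenchymal origin.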
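For cell number relative to DMSO in this document: TDF denotes transformed human dermal fibroblasts of mesenchymal origin.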

Row | SMILES | cell number (HCC1569 [1]) | cell number (TDF [2]) | H1.0 immunofluorescence intensity (TDF [3]) | H1.0 immunofluorescence intensity (HCC1569 [4])
1 | COC1(C2=NCCN2)COc2ccccc2O1.Cl (centres undefined) | 104 | 108 | 89.4 (inactive) | 102 (inactive)
2 | CCCCCC1OC1CC=CCC=CCC=CCCCC(=O)O (centres undefined) [14,15-Epoxyeicosatrienoic acid] | 103 | 112 | 103 (inactive) | 94.8 (inactive)
3 | CC1=C(C(=O)O)N2C(=O)C(NC(=O)C(N)C3=CCC=CC3)C2SC1 (centres undefined) [Cephadrine] | 100 | 101 | 96.3 (inactive) | 88 (inactive)
4 | CC1=C2C(=COC(C)C2C)C(=O)C(C(=O)O)=C1O (centres undefined) [Citrinin] | 104 | 102 | 101 (inactive) | 97.8 (inactive)
5 | COc1cc(Br)c(S(=O)(=O)Nc2ccc(Cl)c(O[C@@H]3CCN(C)C3)c2)cc1OC | 83.2 | 82.9 | 94.8 (inactive) | 137 (inactive)
6 | Cl.Cl.Nc1nccc(-c2c(-c3ccc(F)cc3)ncn2C2CCCCC2)n1 | 80.6 | 92.2 | 79.8 (inactive) | 130 (inactive)
7 | COC(=O)Nc1nc2ccc(S(=O)c3ccccc3)cc2[nH]1 (centres undefined) [Oxfendazole] | 100 | 68.2 | 108 (inactive) | 124 (inactive)
8 | CC1OC(Oc2c(-c3ccc(O)c(O)c3)oc3cc(O)cc(O)c3c2=O)C(O)C(O)C1O (centres undefined) [Quercitrin] | 97.5 | 106 | 101 (inactive) | 99.1 (inactive)
9 | CN=C(NC#N)Nc1ccc(C2=NNC(=O)CC2C)cc1 (centres undefined) [Siguazodan] | 103 | 104 | 95.4 (inactive) | 115 (inactive)
10 | CCCCCC(=O)C=CC1C(O)CC(O)C1CC=CCCCC(=O)O (centres undefined) [15-keto-prostaglandin F2a] | 101 | 108 | 92.9 (inactive) | 103 (inactive)
11 | CCN(CC)CCCC(C)Nc1ccnc2cc(Cl)ccc12.O=P(O)(O)O.O=P(O)(O)O (centres undefined) [Chloroquine diphosphate] | 98.3 | 106 | 94.7 (inactive) | 94.1 (inactive)
12 | CCCCCCCCCCCCCCC(=O)O [Pentadecanoic acid] | 99 | 92.6 | 105 (inactive) | 107 (inactive)
13 | C[N+]1(C)CCC(OC(=O)C(c2ccccc2)c2ccccc2)CC1.[I-] [4-DAMP methiodide] | 100 | 105 | 98.6 (inactive) | 101 (inactive)
14 | Cc1ccc(NC(=O)c2cccc(N(C)C)c2)cc1NC(=O)c1ccc(O)cc1 | 92.1 and 95.3 | 100 and 94.1 | 96.7 (inactive) and 105 (inactive) | 110 (inactive) and 119 (inactive)
15 | COc1ccc(CN(CCN(C)C)c2ccccn2)cc1.O=C(O)C=CC(=O)O [Pyrilamine maleate] | 103 | 104 | 99.6 (inactive) | 100 (inactive)
16 | CC(=O)C1CCC2C3CC=C4CC(O)CCC4(C)C3CCC12C (centres undefined) [Pregnenolone] | 102 | 102 | 95.7 (inactive) | 112 (inactive)
17 | COc1ccc(-c2coc3cc(O)ccc3c2=O)cc1 [Formononetin] | 104 | 103 | 87.5 (inactive) | 80.9 (inactive)
18 | CCCCCC(=O)c1c(O)c(Cl)c(OC)c(Cl)c1O [1-(3,5-dichloro-2,6-dihydroxy-4-methoxyphenyl)-1-hexanone] | 93.6 | 90 | 101 (inactive) | 120 (inactive)
19 | NCC1OC(OC2C(N)CC(N)C(OC3OC(CO)C(O)C(N)C3O)C2O)C(N)CC1O (centres undefined) [Tobramycin (free base)] | 103 | 102 | 107 (inactive) | 106 (inactive)
20 | CCN(CC)CC(=O)Nc1c(C)cccc1C.Cl.O [Lidocaine.HCl.H2O] | 99 | 99.8 | 89.5 (inactive) | 103 (inactive)
21 | CCC(C)N(C)C(=O)c1cc2ccccc2c(-c2ccccc2Cl)n1 (centres undefined) | 101 | 110 | 90.8 (inactive) | 84 (inactive)
22 | O=C(O)C(O)C(O)C(=O)O.O=C(c1ccc(F)cc1)C1CCN(CCn2c(=O)[nH]c3ccccc3c2=O)CC1 [Ketanserin tartrate] | 96.9 | 93.1 | 106 (inactive) | 104 (inactive)
23 | C=CC1CN2CCC1CC2C(O)c1ccnc2ccc(OC)cc12.C=CC1CN2CCC1CC2C(O)c1ccnc2ccc(OC)cc12.O=S(=O)(O)O (centres undefined) [Quinine sulfate] | 102 | 97.8 | 92.8 (inactive) | 100 (inactive)
24 | CC1(C(=O)O)CCC2(C)CCC3(C)C(=CC(=O)C4C5(C)CCC(O)C(C)(C)C5CCC43C)C2C1 (centres undefined) | 102 | 108 | 98.4 (inactive) | 84.4 (inactive)
25 | CCCCCN(C)CCC(O)(P(=O)(O)O)P(=O)(O)O [Ibandronate] | 103 | 100 | 98.4 (inactive) | 97.2 (inactive)
26 | CCCCCC(O)C=CC=CCCCCCCCC(=O)O (racemic) | 102 | 107 | 95.9 (inactive) | 101 (inactive)

Row | SMILES | cell number (HCC1569 [1]) | cell number (TDF [2]) | H1.0 immunofluorescence intensity (TDF [3]) | H1.0 immunofluorescence intensity (HCC1569 [4])
27 | CCCN(CCC)CCc1cccc2c1CC(=O)N2.Cl [Ropinirole hydrochloride] | 101 | 95.8 | 96.1 (inactive) | 101 (inactive)
28 | FC(F)(F)c1ccc(CNc2ccc(Cc3c[nH]c4ncccc34)cn2)cc1 | 75.5 | 74.9 | 108 (inactive) | 139 (inactive)
29 | Cl.Cl.Fc1ccc(C(c2ccc(F)cc2)N2CCN(CC=Cc3ccccc3)CC2)cc1 [Flunarizine dihydrochloride] | 101 | 110 | 89.1 (inactive) | 97.3 (inactive)
30 | O=C(C=Cc1ccc(O)c(O)c1)c1ccc(O)cc1O [Butein] | 74.3 | 89.2 | 94.3 (inactive) | 133 (inactive)
31 | CN(C)CCC=C1c2ccccc2CCc2ccccc21.Cl [Amitriptyline.HCl] | 105 | 89.4 | 99.6 (inactive) | 123 (inactive)
32 | CCC=CCC=CCC=CCC=CC=CC(O)CCCC(=O)O (racemic) | 106 | 94.7 | 103 (inactive) | 99 (inactive)
33 | CCCSc1ccc2nc(NC(=O)OC)[nH]c2c1 [Albendazole] | 61.4 | 9.62 | 149 (active) | 176 (active)
34 | C[C@H]1C[C@H]2[C@@H]3CCC4=CC(=O)C=C[C@]4(C)[C@@]3(F)[C@@H](O)C[C@]2(C)[C@@]1(O)C(=O)COP(=O)([O-])[O-].[Na+].[Na+] | 97.2 | 106 | 83.8 (inactive) | 111 (inactive)
35 | Cc1cnc(C(=O)NCCc2ccc(S(=O)(=O)NC(=O)NC3CCCCC3)cc2)cn1 [Glipizide] | 106 ± 3.7 | 107 ± 6.9 | 96.6 (inactive) | 103 (inactive)
36 | CC(C)(C)NC(=O)C1CCC2C3CCC4NC(=O)C=CC4(C)C3CCC12C (centres undefined) [Finasteride] | 102 | 97.4 | 95.4 (inactive) | 108 (inactive)
37 | CCCCCCCCCCCCCCCCOCC(COCC(F)(F)F)OP(=O)([O-])OC.[Li+] (centres undefined) | 102 | 93.8 | 99.5 (inactive) | 92.3 (inactive)
38 | CCCCCC(O)C=CC=CC=CC(O)CC=CCCCC(=O)O [8(R),15(S)-DIHETE all trans] | 102 | 107 | 91.4 (inactive) | 98.4 (inactive)
39 | Clc1ccc(CCC(Cn2ccnc2)Sc2c(Cl)cccc2Cl)cc1.O=[N+]([O-])O (centres undefined) [Butoconazole nitrate] | 98.1 | 99.7 | 93 (inactive) | 115 (inactive)
40 | Oc1cc(O)cc(C=Cc2ccc(O)c(O)c2)c1 [Piceatannol] | 90.4 ± 5.3 | 93.7 ± 4.5 | 97.2 (inactive) | 114 (inactive)
41 | CNCCCC1c2ccccc2C=Cc2ccccc21.Cl [Protriptyline hydrochloride] | 92.7 | 99.5 | 109 (inactive) | 117 (inactive)
42 | CCCN(CCC)C(=O)C(CCC(=O)O)NC(=O)c1ccccc1 (centres undefined) [Proglumide] | 109 | 112 | 88.6 (inactive) | 88 (inactive)
43 | Cc1ccc(NC2=CC(=O)c3sc(C)nc3C2=O)cc1 [Cdk4 Inhibitor III] | 26.6 | 12 | 132 (active) | 105 (inactive)
44 | C=CC1CN2CCC1CC2C(O)c1ccnc2ccc(OC)cc12.Cl.O (centres undefined) | 99.6 | 90.1 | 96.8 (inactive) | 95 (inactive)
45 | CCOC(=O)C=C(C)C=CC=C(C)C=Cc1c(C)cc(OC)c(C)c1C [Etretinate] | 104 | 97.6 | 101 (inactive) | 115 (inactive)
46 | O=c1c(O)c(-c2cc(O)c(O)c(O)c2)oc2cc(O)ccc12 [Robinetine] | 99 | 105 | 98.3 (inactive) | 90.7 (inactive)
47 | CC12C=CC(=O)C=C1CCC1C3CC(O)C(O)(C(=O)CO)C3(C)CC(O)C12F (centres undefined) [Triamcinolone] | 97.5 ± 4.1 | 105 ± 9.9 | 86.8 (inactive) | 117 (inactive)
48 | Nc1nc(N)c2nc(CNc3ccc(C(=O)NC(CCC(=O)O)C(=O)O)cc3)cnc2n1 (centres undefined) [Aminopterin] | 80.8 | 87.6 | 87.8 (inactive) | 75.9 (inactive)
49 | CC[C@H](C)[C@H](N)C(=O)N1CCC[C@H]1C(=O)N[C@H](C(=O)O)[C@@H](C)CC | 102 | 85.3 | 97.2 (inactive) | 103 (inactive)
50 | O=C(O)Cc1c[nH]c2ccccc12 [Indole-3-acetic acid] | 100 | 102 | 94.5 (inactive) | 84.8 (inactive)
51 | COc1ccc2cc1Oc1ccc(cc1)CC1c3c(cc4c(c3Oc3cc5c(cc3OC)CCN(C)C5C2)OCO4)CCN1C (centres undefined) [Cepharanthine] | 95.3 | 83 | 108 (inactive) | 129 (inactive)
